According to PubChem BioAssay (NCI):
About 83,000 compounds went through this panel and 20% of them were active in at least one assay; those are over-represented in the sample as a whole.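 Assay: single dose, 48 h. Readout: percent growth (0 = no net growth; negative = cell death). Active: <10.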 The source made the active and inactive calls.

How the values were obtained:
Assay in all cases: NCI-60 one-dose screen, 48 h (100 = growth as untreated, 0 = no growth, -100 = all killed)
Conditions in all cases: 10 µM unless noted
SR leukemia = system: SR leukemia
RPMI-8226 leukemia = system: RPMI-8226 leukemia
OVCAR-8 ovarian = system: OVCAR-8 ovarian
OVCAR-5 ovarian = system: OVCAR-5 ovarian
OVCAR-4 ovarian = system: OVCAR-4 ovarian
SK-OV-3 ovarian = system: SK-OV-3 ovarian
IGROV1 ovarian = system: IGROV1 ovarian
OVCAR-3 ovarian = system: OVCAR-3 ovarian
HS 578T breast = system: HS 578T breast
NCI/ADR-RES ovarian = system: NCI/ADR-RES ovarian

Measured: growth

COc1cc2c(c(OC)c1O)C(=O)C(OC)C(c1ccc(O)c(O)c1)O2 (stereo not given)
active: RPMI-8226 leukemia -19.3% | OVCAR-3 ovarian -24%
inactive: SR leukemia 10.8% | OVCAR-8 ovarian 17.1% | OVCAR-5 ovarian 42.5% | OVCAR-4 ovarian 37.8% | SK-OV-3 ovarian 46.5% | IGROV1 ovarian 14.1% | HS 578T breast 24.7% | NCI/ADR-RES ovarian 16.6%

CSc1ccc(/C=C2\C=C(CC(=O)NCc3ccc(C(=O)c4ccccc4)cc3)c3cc(F)ccc32)cc1
inactive: SR leukemia 10.3% | RPMI-8226 leukemia 15.2% | OVCAR-5 ovarian 25.2% | OVCAR-4 ovarian 10.9% | IGROV1 ovarian 10.3%
active: OVCAR-8 ovarian 1.81% | SK-OV-3 ovarian -34.4% | OVCAR-3 ovarian -60.1% | HS 578T breast 2.68% | NCI/ADR-RES ovarian -34.6%

O=S1(=O)NCCN1CCNc1nccc(-c2c(-c3cccc(O)c3)nc3sccn23)n1
inactive: SR leukemia 62.2% | RPMI-8226 leukemia 102% | OVCAR-8 ovarian 103% | OVCAR-5 ovarian 91.9% | OVCAR-4 ovarian 131% | SK-OV-3 ovarian 97.4% | IGROV1 ovarian 105% | OVCAR-3 ovarian 108% | HS 578T breast 95.9% | NCI/ADR-RES ovarian 107%

Cc1c2c(cc3c1[nH]c1ccccc13)C=NCC2
inactive: SR leukemia 64.1% | RPMI-8226 leukemia 87% | OVCAR-8 ovarian 94.1% | OVCAR-5 ovarian 98.3% | OVCAR-4 ovarian 94% | SK-OV-3 ovarian 96.5% | IGROV1 ovarian 105% | OVCAR-3 ovarian 101% | HS 578T breast 99.1% | NCI/ADR-RES ovarian 85.6%

CCn1c(Cc2ccccc2Nc2c(Cl)cccc2Cl)nnc1SCC(=O)Nc1ccccc1C(F)(F)F
inactive: SR leukemia 79.8% | RPMI-8226 leukemia 76.4% | OVCAR-8 ovarian 92.8% | OVCAR-5 ovarian 110% | OVCAR-4 ovarian 79% | SK-OV-3 ovarian 96.1% | IGROV1 ovarian 79.4% | OVCAR-3 ovarian 99.9% | HS 578T breast 94.9% | NCI/ADR-RES ovarian 87.4%

COc1ccc2nc3ccccc3c(NCc3ccc(Cl)cc3)c2c1
active: SR leukemia -29.6% | RPMI-8226 leukemia -44.9%
inactive: OVCAR-8 ovarian 29.7% | OVCAR-5 ovarian 26.5% | OVCAR-4 ovarian 24.5% | SK-OV-3 ovarian 64% | IGROV1 ovarian 16.3% | OVCAR-3 ovarian 51% | HS 578T breast 36% | NCI/ADR-RES ovarian 22.9%

CN1CCCN(CCNc2nccc(-c3c(-c4cccc(O)c4)nc4sccn34)n2)S1(=O)=O
inactive: SR leukemia 13.9% | RPMI-8226 leukemia 81.7% | OVCAR-8 ovarian 60.1% | OVCAR-5 ovarian 80.6% | OVCAR-4 ovarian 51.5% | SK-OV-3 ovarian 15.5% | IGROV1 ovarian 13.7% | OVCAR-3 ovarian 60.6% | HS 578T breast 54.3% | NCI/ADR-RES ovarian 102%

O=C(CC(=O)c1ccccc1F)Nc1ccc([N+](=O)[O-])cc1
inactive: SR leukemia 77.7% | RPMI-8226 leukemia 68.4% | OVCAR-8 ovarian 97.4% | OVCAR-5 ovarian 104% | OVCAR-4 ovarian 92.8% | SK-OV-3 ovarian 108% | IGROV1 ovarian 97.9% | OVCAR-3 ovarian 109% | HS 578T breast 110% | NCI/ADR-RES ovarian 103%

CC(=O)O[C@H]1CC[C@]2(C)[C@H]3CC=C4[C@@H]5CC(C)(C)CC[C@]5(C(=O)OCC(COC(=O)C(Cl)Cl)(COC(=O)C(Cl)Cl)NC(=O)C(Cl)Cl)CC[C@@]4(C)[C@]3(C)CC[C@H]2C1(C)C
inactive: SR leukemia 60.3% | RPMI-8226 leukemia 33.5% | OVCAR-8 ovarian 68.5% | OVCAR-5 ovarian 86.1% | OVCAR-4 ovarian 67.6% | SK-OV-3 ovarian 86.1% | IGROV1 ovarian 89.5% | OVCAR-3 ovarian 67% | HS 578T breast 83.9% | NCI/ADR-RES ovarian 78%

COc1cc(/C=C/c2cc(/C=C/c3ccc(O)c(OC)c3)n(C(=O)c3ccccc3Br)n2)ccc1O
inactive: RPMI-8226 leukemia 14.3% | OVCAR-8 ovarian 27.7% | OVCAR-5 ovarian 84.5% | OVCAR-4 ovarian 49.8% | SK-OV-3 ovarian 16.6% | IGROV1 ovarian 25% | OVCAR-3 ovarian 12.6% | NCI/ADR-RES ovarian 28.1%
active: SR leukemia -4.77% | HS 578T breast 3.59%

C=C[C@H]1CCC/C=C/[C@@H]2C[C@H](O)C[C@H]2[C@H](O)/C=C/C(=O)O1
inactive: OVCAR-5 ovarian 13.4% | SK-OV-3 ovarian 26.3% | HS 578T breast 18.8%
active: SR leukemia 0.87% | RPMI-8226 leukemia -4.42% | OVCAR-8 ovarian 2.59% | OVCAR-4 ovarian 8% | IGROV1 ovarian -0.584% | OVCAR-3 ovarian -62.7% | NCI/ADR-RES ovarian 5.21%

O=C(NO)c1ccc(CNc2cccc3nc(C4CC4)n(-c4ccccc4)c(=O)c23)cc1
inactive: OVCAR-5 ovarian 35.7% | OVCAR-4 ovarian 11.5% | SK-OV-3 ovarian 16% | HS 578T breast 39.8%
active: SR leukemia 1.62% | RPMI-8226 leukemia -26.6% | OVCAR-8 ovarian -15.4% | IGROV1 ovarian 8.21% | OVCAR-3 ovarian 0.886% | NCI/ADR-RES ovarian -10.7%

CC(C)=CC[C@@H]1CC2(CC=C(C)C)C(=O)C(OC3(C(=O)c4ccccc4)C(=O)C4(CC=C(C)C)C[C@@H](CC=C(C)C)C(C)(C)C(CC=C(C)C)(C4=O)C3=O)(C(=O)c3ccccc3)C(=O)C(CC=C(C)C)(C2=O)C1(C)C (stereo not given in full)
inactive: OVCAR-5 ovarian 14.9% | OVCAR-4 ovarian 20.4% | IGROV1 ovarian 15.5%
active: SR leukemia 4.95% | RPMI-8226 leukemia -23% | OVCAR-8 ovarian 1.06% | SK-OV-3 ovarian 2.61% | OVCAR-3 ovarian -9.05% | HS 578T breast 1.98% | NCI/ADR-RES ovarian 5.81%

COc1ccc2[nH]cc(C3(c4c[nH]c5ccc(OC)cc45)C(=O)Nc4ccc(Cl)cc43)c2c1
inactive: RPMI-8226 leukemia 36.4% | OVCAR-8 ovarian 90.4% | OVCAR-5 ovarian 89.1% | OVCAR-4 ovarian 79.6% | SK-OV-3 ovarian 93.4% | IGROV1 ovarian 50% | OVCAR-3 ovarian 61.9% | HS 578T breast 65.4% | NCI/ADR-RES ovarian 90.1%
active: SR leukemia 7.95%

CC(=O)CC(c1ccc([N+](=O)[O-])cc1)c1c(O)c2ccccc2oc1=O (stereo not given)
inactive: SR leukemia 92.9% | RPMI-8226 leukemia 108% | OVCAR-8 ovarian 105% | OVCAR-5 ovarian 100% | OVCAR-4 ovarian 110% | SK-OV-3 ovarian 108% | IGROV1 ovarian 107% | OVCAR-3 ovarian 109% | HS 578T breast 97.9% | NCI/ADR-RES ovarian 105%

CCCCCCCCCCCCCCCC1=NCCN1
active: SR leukemia -44.9%
inactive: RPMI-8226 leukemia 40.8% | OVCAR-8 ovarian 84.5% | OVCAR-5 ovarian 69% | OVCAR-4 ovarian 78% | SK-OV-3 ovarian 99.2% | IGROV1 ovarian 42.3% | OVCAR-3 ovarian 77% | HS 578T breast 84.4% | NCI/ADR-RES ovarian 75.4%

O=C(C(=O)N1CCCC1)c1cn(CCCn2cc(C(=O)C(=O)N3CCCC3)c3cc(Br)ccc32)c2ccc(Br)cc12
active: OVCAR-4 ovarian 5.38% | HS 578T breast -9.76%
inactive: SR leukemia 65.9% | RPMI-8226 leukemia 76.8% | OVCAR-8 ovarian 59.6% | OVCAR-5 ovarian 94.7% | SK-OV-3 ovarian 90.4% | IGROV1 ovarian 67.9% | OVCAR-3 ovarian 60% | NCI/ADR-RES ovarian 51%

COc1cc(/C=C/c2cc(/C=C/c3ccc(O)c(OC)c3)n(C(=O)Nc3ccc(F)c(Cl)c3)n2)ccc1O
active: SR leukemia 1.44% | RPMI-8226 leukemia -11.3% | OVCAR-8 ovarian -44% | OVCAR-5 ovarian 0.879% | OVCAR-4 ovarian 9.26% | SK-OV-3 ovarian -31.2% | IGROV1 ovarian 4.57% | OVCAR-3 ovarian -26.4% | HS 578T breast -12.9%
inactive: NCI/ADR-RES ovarian 12%

Cc1nn(-c2cccc(Cl)c2)c(C)c1N=Nc1ccc(Br)cc1
inactive: SR leukemia 92.7% | RPMI-8226 leukemia 95.4% | OVCAR-8 ovarian 97.4% | OVCAR-5 ovarian 94.1% | OVCAR-4 ovarian 94.5% | SK-OV-3 ovarian 92.3% | IGROV1 ovarian 100% | OVCAR-3 ovarian 112% | HS 578T breast 96.6% | NCI/ADR-RES ovarian 105%

Cc1ccccc1Nc1n[nH]c(Cc2ccccc2)n1
inactive: SR leukemia 99.7% | RPMI-8226 leukemia 93.8% | OVCAR-8 ovarian 98.1% | OVCAR-5 ovarian 111% | OVCAR-4 ovarian 112% | SK-OV-3 ovarian 105% | IGROV1 ovarian 107% | OVCAR-3 ovarian 106% | HS 578T breast 98.9% | NCI/ADR-RES ovarian 106%

CC(C)CCSc1nc(-c2ccc(F)cc2)c(C#N)c(N2CCCCC2)n1
inactive: SR leukemia 87.6% | RPMI-8226 leukemia 91.2% | OVCAR-8 ovarian 89.3% | OVCAR-5 ovarian 102% | OVCAR-4 ovarian 93.6% | SK-OV-3 ovarian 105% | IGROV1 ovarian 106% | OVCAR-3 ovarian 105% | HS 578T breast 99.1% | NCI/ADR-RES ovarian 99.2%

COc1ccccc1-[n+]1cc(-c2ccc(-c3ccccc3)cc2)n2c1CCCCC2
active: SR leukemia 8.54% | RPMI-8226 leukemia -14.7% | OVCAR-8 ovarian 2.74% | SK-OV-3 ovarian -18.1% | OVCAR-3 ovarian 9.07%
inactive: OVCAR-5 ovarian 18.4% | OVCAR-4 ovarian 20.2% | IGROV1 ovarian 16.6% | HS 578T breast 22.1% | NCI/ADR-RES ovarian 86.9%

COc1ccc([C@H]2c3[nH]c4ccccc4c3C[C@H]3C(=O)N(CCCCCCC(=O)NO)CC(=O)N23)cc1
active: RPMI-8226 leukemia -9.73%
inactive: SR leukemia 16.5% | OVCAR-8 ovarian 30.3% | OVCAR-5 ovarian 23.3% | OVCAR-4 ovarian 54.3% | SK-OV-3 ovarian 55.3% | IGROV1 ovarian 34.3% | OVCAR-3 ovarian 33.9% | HS 578T breast 47.7% | NCI/ADR-RES ovarian 58.4%

COc1ccc(CNc2c3ccccc3nc3ccc(OC)cc23)cc1
inactive: OVCAR-8 ovarian 25.4% | OVCAR-5 ovarian 30.7% | OVCAR-4 ovarian 18.4% | SK-OV-3 ovarian 47.2% | IGROV1 ovarian 11.2% | OVCAR-3 ovarian 40.4% | HS 578T breast 25.9% | NCI/ADR-RES ovarian 16.2%
active: SR leukemia -15.5% | RPMI-8226 leukemia -47.7%

CC(C)(C)c1nn(-c2ccccc2)c2c1C(=O)CSC(c1ccccc1Cl)N2 (stereo not given)
active: SR leukemia -13.8% | SK-OV-3 ovarian 7.26% | NCI/ADR-RES ovarian 0.0963%
inactive: RPMI-8226 leukemia 42.9% | OVCAR-8 ovarian 35.7% | OVCAR-5 ovarian 46.8% | OVCAR-4 ovarian 72.5% | IGROV1 ovarian 30.3% | OVCAR-3 ovarian 11.3% | HS 578T breast 47.5%

COc1ccc(-c2cc(-c3cn(-c4cccc(Cl)c4)nc3-c3ccc(OC)cc3)[nH]c(=S)n2)cc1
inactive: SR leukemia 75.3% | RPMI-8226 leukemia 50.1% | OVCAR-8 ovarian 84% | OVCAR-5 ovarian 97% | OVCAR-4 ovarian 75.8% | SK-OV-3 ovarian 90.1% | IGROV1 ovarian 59.4% | OVCAR-3 ovarian 108% | HS 578T breast 88.7% | NCI/ADR-RES ovarian 99.6%
